Among all 69,000 compounds or so, about 8,600 (12%) showed an effect of 50% or more. What follows is part of a selection rich in strong results, with near analogues and random picks from the rest.

This experiment relates to Plasmodium berghei. The experiment in a line: Screen against P. berghei liver stage (PbLuc), transformed with Luciferase, at 10uM. Format: functional, HepG2. Conditions: tested at 10 uM.
With `O=C(Cc1cccs1)N1CCC2(CC1)COCCN2CC1CC1`, the INHIBITION is reported as 21.7%.

For `CC(C)(C)c1cn(CC2CCCN(c3cnc4ccccc4n3)C2)nn1` (stereo not given), the INHIBITION was 89.6%.

On to `Cc1cc(NC2CCc3ncnn3C2)n2ncnc2n1` (stereo not given), for which the INHIBITION was determined as 57.7%.

Regarding `CCc1ccc(CN(C)C(=O)C2CC(=O)N(c3cccc(O)c3)C2)nc1` (stereo not given), the INHIBITION was 32.1%.

With `CCOC(=O)COc1ccc(C(C)=O)c(O)c1`, the INHIBITION is on record as 38.2%.

`CCOCC1CN(S(=O)(=O)c2cccc(C)c2)Cc2nccn2C1` (stereo not given): the INHIBITION is recorded as 13.1%.

As to `C=C(C)COc1cccc(C(=O)NC(C)c2nnn[nH]2)c1` (stereo not given), the INHIBITION was 52.1%.

For the molecule `Cc1ccc(C)n1C(C)C(=O)N1CCCN(Cc2cscn2)CC1` (stereo not given), the INHIBITION stood at 26.55%.

Regarding `Cn1c(CN2CCC(OCc3cccnc3)CC2)cc2ccccc21`, the INHIBITION is reported as 56.2%.

As to `Cc1cc(C(=O)Nc2ccc3oc(=O)n(CCN(C)C)c3c2)c(C)o1`, the INHIBITION is recorded as 69.7%.

With `O=C(NC1CC1)c1cn(C2CCN(c3cc(C4CC4)ncn3)CC2)nn1`, the INHIBITION turned out to be 39.3%.

For `COc1cc2nc(NCCN3CCNC3=O)cc(C)c2cc1OC`, the INHIBITION amounted to -13.4%.

Turning to `CCn1nc2c(cc1=O)CN(c1ncnc3ccsc13)CC2`, the INHIBITION worked out at 93.6%.

Take `O=C(NCC1(O)CCCC1)c1ccc2nsnc2c1`: the INHIBITION is -47%.

Consider `CC(C)n1ccc(C(=O)N2CCCC(n3cncn3)C2)n1` (stereo not given), for which the INHIBITION is reported as 31.9%.

Take `N#Cc1cnc(NCCCN2C(=O)COc3ccccc32)c(Cl)c1`: the INHIBITION was -66.9%.

As to `Cc1c(CCC(=O)Nc2ccc(Cl)cn2)cnn1C`, the INHIBITION was found to be -23.4%.

For `CC(c1nccs1)N(C)S(=O)(=O)NCc1ccccc1` (stereo not given), the INHIBITION was -1.6%.

With `CCC(CC)c1nnc(NC(=O)NC(C)Cn2cccn2)s1` (stereo not given), the INHIBITION is 27.4%.

Consider `CCCc1cc(C(=O)N(C)Cc2cccc3cnccc23)n(C)n1`, for which the INHIBITION worked out at 6.33%.

For the molecule `COCCNCC1(O)CCCN(Cc2ccc(F)c(F)c2)C1=O` (stereo not given), the INHIBITION worked out at 6.65%.

`Cc1cnc(C)c(N2CCC(Cc3ccccc3Cl)(C(=O)O)CC2)n1`: the INHIBITION is reported as 13.5%.

Take `Cc1cc(-c2cnn(CCNC(=O)C3CC3)c2C2CC2)on1`: the INHIBITION was found to be 59.7%.

With `CN(C(=O)Cn1nc(-c2ccc(F)cc2)ccc1=O)C1CCS(=O)(=O)C1` (stereo not given), the INHIBITION was 13.4%.

`c1csc(CN2CCCN(c3ccc(Cn4ccnc4)cn3)CC2)c1`: the INHIBITION was found to be 52.6%.

Take `N#Cc1ccc(CN2C(=O)c3ccccc3CS2(=O)=O)cc1`: the INHIBITION is listed as -9.35%.

As for `COCC(=O)N1CCC2(CCC2NC(=O)c2ccn(C)c2)CC1` (stereo not given), the INHIBITION worked out at 41.6%.

Take `Cc1nn(C)c2c(N(C)Cc3cccs3)nc(C3CC3)nc12`: the INHIBITION was -17.2%.

Take `CCc1ncc(CN2CCCC3(CCC(=O)N(CCC(C)C)C3)C2)cn1` (stereo not given): the INHIBITION was 0.818%.

For the molecule `O=C(c1ccncc1)N1CCCC2(CCN(c3cccnc3)C2=O)C1` (stereo not given), the INHIBITION is -7.7%.

For the molecule `O=C(NCc1ccnc(C2CCCOC2)n1)c1cccs1` (stereo not given), the INHIBITION came to 33.5%.

Consider `CN(C)CCO[C@H]1CN(C(=O)c2ccc3c(c2)OCO3)[C@@H]2COC[C@H]12`, for which the INHIBITION was found to be -20.8%.

With `c1csc(CNCC2COCc3c(-c4ccoc4)nnn3C2)n1` (stereo not given), the INHIBITION was found to be 13.1%.

As to `Cc1ccc(C2CSCCN2C(=O)c2ccncc2)cc1` (stereo not given), the INHIBITION is reported as -2.39%.

With `CC(=O)N1CCC2(CCCN(S(=O)(=O)c3ccc(F)cc3)C2)C1` (stereo not given), the INHIBITION was -4.82%.

Turning to `CCCn1nnc(NCc2ccccc2OCc2ccc(Cl)cc2)n1`, the INHIBITION is -36.8%.

In the case of `COC[C@H]1CC[C@H]2[C@H](CCN2S(=O)(=O)Cc2ccccc2)O1`, the INHIBITION was found to be -34.6%.

On to `Cc1ccc(N2CC[C@H]3[C@@H]2CCC(=O)N3CCN2CCOCC2)nn1`, for which the INHIBITION came out at 18.7%.

Take `Cc1nccn1-c1ccc(NC(=O)C2CCCN2Cc2ccoc2)cc1` (stereo not given): the INHIBITION was 54.4%.

In the case of `c1cnc(N2CCC3(CCN(CC4CC4)CC3)CC2)nc1`, the INHIBITION came to -5.69%.

As to `CC(C)C(=O)N1CCCC1C(=O)Nc1ccc(F)c(F)c1` (stereo not given), the INHIBITION was 21.7%.

Turning to `Cn1cc(Nc2cccc(C(=O)N(CC(N)=O)C3CCCC3)c2)cn1`, the INHIBITION amounted to 82.2%.

Turning to `CC(C)(C)n1cc(C2=CCN(CCN3CCCCCC3)CC2)cn1`, the INHIBITION was determined as 0.734%.

Turning to `COc1ncccc1CN1C[C@@H]2C[C@@H](C(=O)NCC3CC3)N(C)[C@@H]2C1`, the INHIBITION worked out at 27.2%.

For `O=C(c1ccnnc1)N1C[C@@H]2OCCN(CCN3CCCC3)[C@@H]2C1`, the INHIBITION is recorded as 11.9%.

Turning to `Cc1nc(C)n(CC2CN(CC(=O)Nc3ccncc3)CCO2)n1` (stereo not given), the INHIBITION is given as 64.1%.

For `Cn1ccnc1CN1CCCC(CCc2ccc(F)c(F)c2)C1` (stereo not given), the INHIBITION is 37.7%.

As for `CN(Cc1nc(-c2ccoc2)no1)C1CCCN(c2cccnn2)C1` (stereo not given), the INHIBITION is recorded as 7.12%.

In the case of `Cc1ccc(C(=O)N2CCC3(CCCN(c4ncc(F)cn4)C3)C2)cn1` (stereo not given), the INHIBITION came to 36.7%.

For `O=C1Nc2ccccc2CNC12CCN(CC1CC1)CC2`, the INHIBITION is listed as 20.1%.

For `Cc1ccc(NC2CCN(C(=O)C(C(C)C)n3cncn3)CC2)nn1` (stereo not given), the INHIBITION is 31.2%.

Turning to `CNC(=O)c1cc(NC(=O)Nc2cnn(CC(C)C)c2)ccc1F`, the INHIBITION was 1.56%.

`COCCNC(=O)[C@H]1C[C@@H]2CCN(Cc3nccs3)C[C@H]2O1`: the INHIBITION worked out at 56.7%.

For the molecule `CC(C)(C)[S+]([O-])CCNC(=O)c1csc(NC2CC2)n1` (stereo not given), the INHIBITION came out at -12.1%.

As for `Cc1ccccc1CSc1nc(N)cc(N2CCCC(C(N)=O)C2)n1` (stereo not given), the INHIBITION amounted to 41.3%.

The values are drawn from ChEMBL document CHEMBL4513216, “Probing the Open Global Health Chemical Diversity Library for Multistage-Active Starting Points for Next-Generation Antimalarials” (ACS Infect Dis, 2020).
